NPC1 promoter act = qHTS Assay for NPC1 Promoter Activators | Huh7 NPC1 promoter luciferase reporter, 24 h | Potency, µM (highest dose often 9.22 µM), inactives show at the highest dose activation, most hits filed as activators | 320,000 compounds, 2.4% hits; also: % of control where 0% means no effect; nearly all actives have a fitted effect of over 60% in size
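Huh7 reporter cells (NPC1 promoter driving luciferase) are dosed with compound for 24 h at 37 °C, 5% CO2; luciferase detection reagent is then added and luminescence measured after 10 min at ambient temperature.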
ELG1 genotox = qHTS screen for small molecules that induce genotoxicity in human embryonic kidney (HEK293T) cells expressing luciferase-tagged ELG1 | HEK293T ELG1-luciferase reporter, luminescence, 16 h | Potency, µM (top dose mostly 46 µM), without a hit: at the highest dose activity change, positive = activation, hits mostly activators | 330,000 compounds, 1.3% hits; also: % of control where 0% means no effect; nearly all actives have a fitted effect of over 60% in size
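HEK293T cells expressing luciferase-tagged ELG1 were exposed to compound or DMSO vehicle for 16 hr at 37 °C and 5% CO2. Luciferase activity was then measured with ONE-Glo after 30 min at room temperature.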
SMN2 splice up = qHTS Assay for Enhancers of SMN2 Splice Variant Expression; HEK293 SMN2-luciferase splicing reporter, luminescence, 30-36 h; Potency, µM (series often up to 46.1 µM), for the others: at the top dose activity change, positive = activation, actives largely listed as activators; 210,000 compounds, 2.8% hits; AID 1458, 2008; also: % of control where 0% means no effect; nearly all actives have a fitted effect of over 55% in size
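qHTS luciferase splicing reporter: luminescence rises when SMN2 exon 7 is included in transfected HEK293 cells. Compound exposure lasted 30-36 h at 37C, with 4.5 mM final sodium butyrate as control, followed by a ONE-Glo read.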
Rab9 prom act = qHTS Assay for Rab9 Promoter Activators | Huh7 Rab9 promoter-luciferase reporter, luminescence, 24 h | Potency, µM (series often up to 9.22 µM), for inactives: top-dose activation, negative = inhibition, most hits filed as activators | 320,000 compounds, 2.8% hits | AID 485297, 2010; also: % of control where 0% means no effect; nearly all actives have a fitted effect of over 60% in size
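Luminescence read-out: Huh7 cells stably expressing Rab9-luciferase, treated 24 h with compound at 37 °C, then lysed with luciferase reagent for 10 min at ambient before reading.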
FLuc counter = qHTS profiling assay for firefly luciferase inhibitor/activator using purifed enzyme and Km concentrations of substrates (counterscreen for miR-21 project); Luciferin 4-monooxygenase (Photinus pyralis), P08659; purified FLuc, Km substrates, luminescence inhibition; Potency, µM (series often up to 57.5 µM), inactives show at the top dose activity change, negative = inhibition, most hits filed as inhibitors; 360,000 compounds, 6.9% hits; AID 588342, 2011;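 also: plate controls were vehicle for no effect and reference inhibitor for full effect; nearly all actives have a fitted effect of over 55% in size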
Target sequence (P08659 whole entry, looked up): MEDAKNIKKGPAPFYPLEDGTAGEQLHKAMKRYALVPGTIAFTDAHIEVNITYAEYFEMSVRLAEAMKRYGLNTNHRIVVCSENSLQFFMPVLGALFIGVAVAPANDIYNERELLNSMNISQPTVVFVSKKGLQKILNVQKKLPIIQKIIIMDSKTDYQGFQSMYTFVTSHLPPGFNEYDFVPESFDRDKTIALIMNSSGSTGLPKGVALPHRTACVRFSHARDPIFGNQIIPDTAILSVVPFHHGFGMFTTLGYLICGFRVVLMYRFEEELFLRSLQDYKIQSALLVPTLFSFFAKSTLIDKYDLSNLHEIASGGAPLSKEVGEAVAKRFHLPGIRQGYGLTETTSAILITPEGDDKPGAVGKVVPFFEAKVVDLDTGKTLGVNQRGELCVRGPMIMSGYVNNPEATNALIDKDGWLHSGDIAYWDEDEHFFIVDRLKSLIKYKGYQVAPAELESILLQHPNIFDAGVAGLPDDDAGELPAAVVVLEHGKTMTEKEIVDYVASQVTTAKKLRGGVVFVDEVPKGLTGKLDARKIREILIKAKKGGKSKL
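Purified P. pyralis luciferase (10nM final) with 10uM D-luciferin and 10uM ATP (Km levels) in 50mM Tris acetate pH 7.5, 10mM Mg acetate, 0.01% Tween-20, 0.05% BSA; qHTS 6-point titration, ~60 µM downward; luminescence read.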
* hit, by the source's call; ? = inconclusive; · = no result shown; ! = a repeat was not active; [ ] = remark or other dose. In the library only some 7.4% were active in any assay of this set; here they are far more common. Calls follow the shape of the dose curve; as a rule, active = well fitted curve in the direction sought with a large enough effect; inconclusive = small, poorly fitted or top-dose-only effect, or another doubt; inactive = no such curve, though single readings can be large; an effect the other way counts as inactive or inconclusive. Potency is read from the fitted curve at half-maximal effect.

SMILES	NPC1 promoter act	ELG1 genotox	SMN2 splice up	Rab9 prom act	FLuc counter
CCC(=O)Nc1nnc(SCC(=O)Nc2ccc3c(c2)OCCO3)s1	-0.8%	3.3%	·	·	-18.2%
Cc1ccc(/C=N/c2sc3c(c2C#N)CCC3)s1	?	?	7.08µM*	?	0.675µM*
Clc1ccc(C2=NN=C3COc4ccccc4N3C2)cc1	-0.5%	-4.1%	-19.8%	-2.6%	-17.7%
O=C(O)c1ccc(S(=O)(=O)N2CCCC2)cc1	-0.4%	-5.3%	·	3.9%	-0.2%
O=C(N/N=C/c1ccc2c(c1)OCO2)c1cccc2ccccc12	-10.3%	8.7%	·	3.5%	2.2%
Cn1nnnc1SCC(=O)Nc1nc2c(s1)CCCC2	?	8.2µM*	·	3.16µM*	12µM*
COc1ccccc1C(=O)O/N=C(\N)c1ccccc1Cl	4.0%	?	22.4µM*	?	?
Cc1sc2ccccc2[n+]1CCC(=O)O	·	·	-25.9%[9.22 µM]	·	·
COc1ccc(Nc2ccccc2C(=O)O)cc1	7.6%	10.5%	3.8%	9.0%	0.1%
COc1ccc(C(=O)/C=C2/C(=O)Nc3ccccc32)cc1OC	-0.9%	6.6%	·	-0.8%	-13.7%
Cc1ccc(-n2ncc3c(SCc4ccccn4)ncnc32)c(C)c1	1.2%	0.1%	1.78µM*	?	?
COc1ccc(-c2noc(-c3cc(-c4ccc(F)cc4)n[nH]3)n2)cc1	·	·	·	·	4.1%
CC(=O)NC12CC3CC(C1)CC(C(=O)OCC(=O)Nc1ncc(Cl)c(C)c1Cl)(C3)C2	-0.3%	-0.9%	5.4%	-0.7%	1.8%
Cc1cc(/C=N/NC(=O)COc2cccc3cccnc23)c(C)n1-c1ccc(O)cc1	20.4%	4.6%	?	29.5%	3.38µM*
COc1ccc(-c2oc3cc(O)c(OC)c(O)c3c(=O)c2OC)cc1	-19.5%	18.1%	·	-0.6%	19µM*
Cc1cccc(C2NC(=O)c3c(sc4c3CCN(C)C4)N2)c1O (stereo not drawn)	·	·	15.8µM*	·	23.9µM*
CN(C)c1ccc(/C=C/c2ccc3ccccc3[n+]2C)cc1	-34.8%	10.2%	-74.0%	-46.8%	?
O=C(Nc1ccccc1C(=O)N/N=C/c1ccco1)c1ccc(Cl)cc1	11.7%	0.6%	0.6%	1.8%	2.13µM*
Cc1cc(C(=O)Nc2ccc(OCc3ccccc3)cc2)c(C)o1	?	?	?	?	16.9µM*
CC1(C)CC(NC(=O)c2ccc3c(c2)OCO3)CC(C)(C)N1	-5.7%	2.7%	9.5%	11.1%	-2.0%
O=C(N/N=C/c1ccc[nH]1)c1cc(-c2ccc(Cl)cc2)nc2ccccc12	-11.2%	-11.5%	-33.1%	-3.5%	12µM*
COc1ccc(C2Nc3ccccc3C(=O)N2c2ccc(C)cc2)cc1COc1ccccn1 (stereo not drawn)	3.16µM*	?	11.2µM*	3.16µM*	?
CCN(CC)c1ccc(/C=N/NC(=O)CCC(=O)NCc2ccccc2)c(O)c1	14.1%	?	-96.0%	-11.8%	?
O=C(NCCN1CCOCC1)c1cc(-c2ccc(F)cc2)on1	12.2%	9.9%	-21.6%	19.1%	-0.6%
Oc1c(CN2CCN(c3ccccn3)CC2)cc(Cl)c2cccnc12	-16.0%	7.31µM*	-67.1%	-32.6%	0.2%
SMILES	NPC1 promoter act	ELG1 genotox	SMN2 splice up	Rab9 prom act	FLuc counter
NC(=O)c1c(NC(=O)CN2C(=O)NC(Cc3ccccc3)C2=O)sc2c1CCC2 (stereo not drawn)	9.8%	-1.0%	·	0.3%	0.6%
CC(C)c1ccc(C2=CC(c3cccc(Cl)c3)n3c(nc4ccccc43)N2)cc1 (stereo not drawn)	·	·	·	·	21.3µM*
O=C(NN=C1CCCC1)c1ccc(Cl)cc1	14.5%	-1.0%	·	15.8%	-3.3%
Cc1ccccc1-c1nnc(SCC(=O)N2CCCC2)o1	?	?	·	?	16.9µM*
COc1cccc(COC(=O)c2ccc3c(c2)NC(=O)C(C)S3)c1OC (stereo not drawn)	-5.3%	0.3%	·	-5.0%	5.6%
COc1ccc(CCNc2nc(-c3cccnc3)cs2)cc1OC	2.1%	-10.3%	-33.2%	3.2%	12µM*
Cc1cc(SCC(=O)Nc2nsc(-c3ccc(C(C)(C)C)cc3)n2)nc2ccccc12	·	·	14.1µM*	·	·
CC(=O)NCCc1cc2ccc(C)c(C)c2[nH]c1=O	-1.7%	16.8%	?	-6.1%	2.8%
Cc1cc(Cl)ccc1OCCCC(=O)N1CCOCC1	23.7%	?	-11.2%	?	?
O=C(Nc1ccc(SC(F)F)cc1)C1=COCCO1	1.26µM*	2.59µM*	11.2µM*	1µM*	4.78µM*
O=C(Nc1nccs1)c1ccc(-c2ccc(Cl)cc2)o1	1.41µM*	?	11.2µM*	1µM*	0.213µM*
Cc1ccc2cc(CCNC(=O)c3cccs3)c(=O)[nH]c2c1	3.16µM*	?	10µM*	?	10.7µM*
COc1ccc(NC(=O)c2cccnc2SC)cc1OC	-5.3%	9.1%	4.3%	-2.7%	-6.3%
COc1ccc(C(CNC(=O)c2cccc3cccnc23)N(C)C)cc1 (stereo not drawn)	-2.7%	1.6%	·	-9.8%	1.0%
COc1ccc(NC(=O)c2ccco2)cc1NC(=O)c1cc2ccccc2o1	-2.2%	-14.1%	·	10.1%	-2.6%
Cc1[nH]c2ccc(C(=O)Nc3ccc(F)cc3)cc2c1C	·	·	·	·	23.9µM*
Cc1ccc(NC(=O)c2ccc([N+](=O)[O-])o2)cc1C	-1.9%	18.4%	-7.9%	?	21.3µM*
COc1ccc2c(c1)O[C@H](c1ccc3c(c1)OCO3)[C@@H](O)C2=O	20.8%	-0.9%	12.6µM*	19.3%	?
COc1cc(C2Nc3cccc4cccc(c34)N2)ccc1OC(C)=O	-0.3%	3.7%	0.1%	14.7%	12µM*
COc1ccccc1NC(=O)CSc1ccc(-c2cccs2)nn1	-3.5%	-4.3%	-38.3%	-9.7%	-19.8%
Cc1sc(NC(=O)c2cccs2)c(C(N)=O)c1C	17.5%	?	10µM*	?	10.7µM*
Cc1ccc(N(C)C(=O)CN2C(=O)CCc3cc(S(=O)(=O)N4CCOCC4)ccc32)cc1	·	·	·	·	-8.8%
O=C(Nc1cccc(S(=O)(=O)NC2=NCCC2)c1)c1ccc(=O)[nH]c1	0.5%	-0.3%	·	-0.7%	2.9%
O=C(Nc1nc(-c2cccs2)c(-c2ccccc2)s1)c1ccco1	-8.4%	3.8%	-8.9%	5.3%	-2.8%
COc1ccc(OC)c(CCNC(=O)CCn2c(=O)c3cccn3c3cccnc32)c1	·	·	·	·	-2.0%
O=C(N/N=C/c1ccco1)c1ccn[nH]1	-1.5%	14.7%	19.0%	4.1%	?

Compound activity from PubChem BioAssay.
